Data on nine compounds can be found in PubChem BioAssay.

Assay [1] in a line: HepG2 liver cancer cell viability effects, profiling panel, resazurin fluorescence, 24 h, PK04 Diversity Set (AID 1172). As to conditions: higher = more signal.
Assay [2] in a line: basal S. cerevisiae growth modulation, no modifier, primary screen, OD600, strain BY4716, 24 h, basal condition (AID 1173). As to conditions: OD600, 24 h, higher = more signal, called active from +8 up or from −8 down.
Assay [3] in a line: MM1S myeloma cell viability, profiling panel, resazurin fluorescence, basal, 24 h, PK04 Diversity Set (AID 1174). As to conditions: higher = more signal, called active from +8 up or from −8 down. (Alamar Blue is a resazurin reagent that responds to reducing activity.)
In assay [4] the target is Dihydroorotate dehydrogenase (quinone), mitochondrial (Plasmodium falciparum (isolate 3D7)) (UniProt Q08210). Nature of the assay: PfDHODH enzyme inhibitors, primary screen, biochemical, C-terminal His tag, absorbance 600 nm (AID 1175).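 Further: recombinant parasite enzyme with a five histidine tag at its C terminus.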 The following applies: DCIP absorbance 600 nm, higher = more signal, called active from +8 up or from −8 down.
Chain of Dihydroorotate dehydrogenase (quinone), mitochondrial (Plasmodium falciparum (isolate 3D7)) (Q08210 whole entry, looked up): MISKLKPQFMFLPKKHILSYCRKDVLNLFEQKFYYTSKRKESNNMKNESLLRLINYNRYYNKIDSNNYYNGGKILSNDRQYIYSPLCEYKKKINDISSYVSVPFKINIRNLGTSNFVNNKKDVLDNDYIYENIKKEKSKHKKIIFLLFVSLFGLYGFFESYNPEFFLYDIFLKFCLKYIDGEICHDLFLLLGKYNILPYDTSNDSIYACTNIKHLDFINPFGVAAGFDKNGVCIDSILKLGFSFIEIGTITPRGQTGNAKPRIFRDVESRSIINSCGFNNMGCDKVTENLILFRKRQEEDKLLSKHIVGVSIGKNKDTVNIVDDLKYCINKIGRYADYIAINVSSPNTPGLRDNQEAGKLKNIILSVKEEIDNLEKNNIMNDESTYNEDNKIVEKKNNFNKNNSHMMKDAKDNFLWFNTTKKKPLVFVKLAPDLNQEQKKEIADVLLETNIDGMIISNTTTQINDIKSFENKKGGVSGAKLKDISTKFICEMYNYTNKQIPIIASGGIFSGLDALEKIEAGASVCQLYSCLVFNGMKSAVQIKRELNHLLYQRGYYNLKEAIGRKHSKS
The nature of assay [5]: P. aeruginosa biofilm formation inhibitors, primary screen, strain PAO1, LB-PBS medium, absorbance 600 nm (AID 1176). The following applies: P. aeruginosa PAO1 growth/biofilm, A600, 12 h; higher = more signal.
Assay [6] is described as follows: S. cerevisiae RM11-1a growth modifiers, primary screen, strain RM11-1a, OD600, basal, 24 h (AID 1177).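 Further: cultures grown under basal conditions with no added stressor.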 As to conditions: OD600, 24 h, higher = more signal, called active from +8 up or from −8 down.
Assay [7] is described as follows: E. coli acrAB mutant growth effects, primary screen, E. coli filamentation inducers, strain DRC39, OD650, 24 h (AID 1178).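 Further: growth measured as culture turbidity by optical density at 650 nm.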 The following applies: higher = more signal, called active from +8 up or from −8 down.
Assay [8] in a line: E. coli acrAB mutant growth effects, primary screen, E. coli filamentation inducers, strain DRC39, OD650, 48 h (AID 1179).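 Further: screen aims at cell division blockers that make cells filament.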 As to conditions: E. coli DRC39 delta-acrAB growth, higher = more signal, called active from +8 up or from −8 down.
Assay [9] is described as follows: RPMI8226 myeloma cell viability, profiling panel, resazurin fluorescence, basal, 24 h, PK04 Diversity Set (AID 1180).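 Further: RPMI8826 multiple myeloma cell line at 5000 cells per well.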 As to conditions: higher = more signal.
The target in assay [10] is E3 ubiquitin-protein ligase XIAP (Homo sapiens) (UniProt P98170). Nature of the assay: XIAP binders, primary screen, biophysical, small-molecule microarray, fluorescence 635 nm (AID 1181).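 Further: score merges 667 nm emission and signal to noise over triplicate slides.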 As to conditions: small-molecule microarray binding, higher = more signal.
Chain of E3 ubiquitin-protein ligase XIAP (Homo sapiens) (P98170 whole entry, looked up): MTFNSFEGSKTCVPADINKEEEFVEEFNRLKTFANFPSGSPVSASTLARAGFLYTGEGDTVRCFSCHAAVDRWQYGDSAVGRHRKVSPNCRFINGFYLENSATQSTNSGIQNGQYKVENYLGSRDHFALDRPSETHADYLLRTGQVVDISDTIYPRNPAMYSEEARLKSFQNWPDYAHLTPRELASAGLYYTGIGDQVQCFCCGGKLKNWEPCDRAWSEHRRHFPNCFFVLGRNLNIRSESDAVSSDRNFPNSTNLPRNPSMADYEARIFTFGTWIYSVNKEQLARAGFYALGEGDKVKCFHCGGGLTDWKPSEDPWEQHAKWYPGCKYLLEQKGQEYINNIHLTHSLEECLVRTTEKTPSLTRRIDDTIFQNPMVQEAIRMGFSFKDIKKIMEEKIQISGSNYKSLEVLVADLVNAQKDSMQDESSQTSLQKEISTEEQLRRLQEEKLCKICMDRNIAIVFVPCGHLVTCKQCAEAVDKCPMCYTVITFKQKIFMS
Assay [11] has as its system XIP peptide (Xip251-270) binding. Nature of the assay: small-molecule binders of XIP peptide, primary screen, biochemical, small-molecule microarray, fluorescence 635/667 nm, 0.1 µg/mL protein (AID 1182). As to conditions: fluorescent protein binding, 635 nm, higher = more signal, called active from +8 up or from −8 down.
The subject of a further assay is XIP peptide (Xip251-270). Nature of the assay: small-molecule binders of XIP peptide, primary screen, biochemical, small-molecule microarray, fluorescence 635/667 nm, 0.5 µg/mL protein (AID 1183). The following applies: small-molecule microarray binding, fluorescence 635 nm; higher = more signal.
Assay [12] can be described thus: Plasmodium falciparum growth inhibition, primary screen, strain 3D7, DAPI fluorescence, 100 nL (AID 1184).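 Further: parasites grown inside human red blood cells in medium with human serum.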 The following applies: P. falciparum 3D7 growth, 3 d, higher = more signal.
Assay [13] has as its target Homeobox protein Hox-A13 (Mus musculus) (UniProt Q62424). Nature of the assay: inhibitors of HoxA13-DNA binding, primary screen, biochemical, fluorescence polarization, labeled oligonucleotide (AID 1185). The following applies: 15 min, higher = more signal, called active from +8 up or from −8 down. Background: In fluorescence polarisation assays a small probe gives low polarisation when free and higher when bound to something large.

Assay [14] can be described thus: inhibitors of hydroxyurea-induced Chk1 phosphorylation, primary screen, imaging, HeLa, phospho-Chk1 antibody, percent positive cells (AID 1186). The following applies: hydroxyurea-induced phospho-Chk1 immunofluorescence imaging, higher = more signal.
Assay [15] can be described thus: inhibitors of hydroxyurea-induced Chk1 phosphorylation, primary screen, imaging, HeLa, phospho-Chk1 nuclear intensity (AID 1187). The following applies: hydroxyurea-induced phospho-Chk1 immunofluorescence imaging, higher = more signal.

Active and inactive are the calls of the source. Unless noted, how the calls were made is not given here.

Chain of Homeobox protein Hox-A13 (Mus musculus) (Q62424 whole entry, looked up): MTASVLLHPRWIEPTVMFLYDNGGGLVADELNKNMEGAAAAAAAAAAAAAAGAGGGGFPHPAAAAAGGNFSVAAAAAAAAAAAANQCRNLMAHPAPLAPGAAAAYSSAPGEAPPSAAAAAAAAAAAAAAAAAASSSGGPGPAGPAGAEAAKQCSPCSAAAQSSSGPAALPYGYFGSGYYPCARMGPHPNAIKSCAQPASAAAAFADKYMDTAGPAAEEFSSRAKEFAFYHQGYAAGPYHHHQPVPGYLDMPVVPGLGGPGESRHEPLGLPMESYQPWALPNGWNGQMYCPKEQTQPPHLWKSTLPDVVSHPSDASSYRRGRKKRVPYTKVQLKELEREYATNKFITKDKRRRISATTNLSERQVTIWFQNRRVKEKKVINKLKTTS

As for `C=CCNC(=O)[C@@H]1[C@H]2C(=O)O[C@H](c3ccccc3)[C@H](c3ccccc3)N2[C@H](c2ccccc2OCCO)[C@@]12C(=O)N(C(=O)OCCOC)c1ccc(C#CCC(C(=O)OC)C(=O)OC)cc12`, the z-score in [1] was 0.865; in [2], 2.2 (inactive); in assay [3], -1.69 (inactive); in assay [5], 3.54 (inactive); in assay [6], 1.62 (inactive); in [7] it was 0.275 (inactive). Also, the z-score was -0.418 (inactive) in [8]; -0.11 in assay [9]; -2.14 in assay [12]; -0.757 (inactive) in [13]; 0.071 (inactive) in assay [14]; 0.361 (inactive) in assay [15]. For the same compound, the composite z-score in [4] is -2.24 (inactive); in assay [10], 0.666; in [11] it was 2.28 (inactive); in the assay with XIP peptide (Xip251-270), 0.878.
Take `CC(C)[Si]1(C(C)C)O[C@@H](c2ccccc2)c2cc(-c3ccc(-c4ccc(Cl)c(Cl)c4)o3)nc(CCc3ccccc3)c21`: the z-score was -0.662 in assay [1]; -3.29 (inactive) in assay [2]; -0.701 (inactive) in assay [3]; 0.726 (inactive) in assay [5]; 0.144 (inactive) in assay [6]; 0.231 (inactive) in assay [7]. The z-score in assay [8] is -0.0564 (inactive); in assay [9] it was -0.622; in [12], 0.952; in assay [13], -0.21 (inactive); in assay [14] it was 0.0301 (inactive); in [15], -0.289 (inactive). The composite z-score is -0.231 (inactive) in assay [4], -0.27 in assay [10], -0.0577 (inactive) in assay [11] and -1.03 in the assay with XIP peptide (Xip251-270).
With `C[N+](C)(C)CCCC[C@@H]1NC(=O)[C@@H]2C[C@H](C(=O)NCCCCCCNC(=O)CS)[C@H](c3cccc(OCCO)c3)N2C1=O`, the z-score was 0.0265 in assay [1]; 0.159 (inactive) in assay [2]; -0.0664 (inactive) in assay [3]; -0.117 (inactive) in assay [5]; -0.18 (inactive) in assay [6]; 0.253 (inactive) in [7]. The z-score was 0.832 (inactive) in assay [8]; 0.24 in assay [9]; -0.198 in [12]; -3.62 (inactive) in assay [13]; -0.38 (inactive) in [14]; -0.386 (inactive) in assay [15]. Also, the composite z-score is 0.092 (inactive) in assay [4], 0.131 in assay [10], 0.339 (inactive) in [11] and 0.623 in the assay with XIP peptide (Xip251-270).
Consider `COc1ccc([Si](C)(C)[C@@H]2[C@@H](CC(=O)N3Cc4ccccc4C[C@H]3CO)O[C@]3(C(=O)N(Cc4cccc(N5C(=O)COc6ccccc65)c4)c4ccccc43)[C@H]2C)cc1`, for which the z-score is 0.645 in [1]; -1.17 (inactive) in assay [2]; -1.84 (inactive) in assay [3]; 1.92 (inactive) in assay [5]; 1.39 (inactive) in [6]; 1.53 (inactive) in [7]. Besides, the z-score is 1.53 (inactive) in [8]; -0.748 in assay [9]; -2.79 in [12]; -0.616 (inactive) in assay [13]; -0.635 (inactive) in [14]; -0.0275 (inactive) in assay [15]. The composite z-score is -1.32 (inactive) in [4], 0.188 in [10], 1.16 (inactive) in assay [11] and 0.778 in the assay on XIP peptide (Xip251-270).
`C=CCOC(=O)[C@@H]1[C@H]2C(=O)O[C@H](c3ccccc3)[C@H](c3ccccc3)N2[C@H](c2ccc(OCCOC(=O)[C@H]3C[C@H]4C(=O)N[C@@H](Cc5ccccc5)C(=O)N4[C@H]3c3ccc(O)cc3)cc2)[C@@]12C(=O)Nc1ccc(I)cc12`: the z-score in assay [1] is -0.0291; in assay [2], -0.149 (inactive); in assay [3] it was -1.98 (inactive); in [5], 0.932 (inactive); in assay [6] it was 2.52 (inactive); in [7] it was -1.52 (inactive). The z-score in assay [8] was -1.06 (inactive); in assay [9], -1.01; in assay [12], 0.265; in [13] it was 6.27 (inactive); in assay [14] it was -0.177 (inactive); in assay [15], -0.343 (inactive). The composite z-score was -8.55 (active) in [4], -0.187 in [10], 2.09 (inactive) in [11] and 0.81 in the assay on XIP peptide (Xip251-270).
On to `CCCCN1CC=CC23O[C@@H]4/C=C\CCCOC(=O)C4[C@H]2C(=O)N(C(C)CO)[C@@H]3C1=O` (some centres undefined), for which the z-score is -0.901 in [1]; -0.138 (inactive) in assay [2]; 0.196 (inactive) in [3]; -0.857 (inactive) in assay [5]; 0.429 (inactive) in assay [6]; 0.742 (inactive) in assay [7]. Further, the z-score was 0.738 (inactive) in [8]; 0.442 in [9]; 0.494 in [12]; -4.24 (inactive) in [13]; 0.166 (inactive) in assay [14]; 0.711 (inactive) in assay [15]. Further, the composite z-score is -0.415 (inactive) in assay [4], -0.157 in assay [10], 0.502 (inactive) in assay [11] and -0.269 in the assay on XIP peptide (Xip251-270).
In the case of `COc1ccccc1CN1C(=O)c2ccccc2[C@](Cc2ccccc2I)(C(=O)NC2CC2)[C@@H]1c1ccc(CO)cc1`, the z-score in assay [1] was -0.246; in assay [2], 0.329 (inactive); in [3], -0.185 (inactive); in [5], 0.0714 (inactive); in assay [6] it was 1.66 (inactive); in [7], 0.127 (inactive). Moreover, the z-score is 0.877 (inactive) in assay [8]; -0.198 in [9]; -2.22 in assay [12]; -4.79 (inactive) in assay [13]; -0.145 (inactive) in [14]; 0.548 (inactive) in assay [15]. Moreover, the composite z-score in assay [4] is 0.629 (inactive); in assay [10] it was 0.591; in [11] it was -0.259 (inactive); in the assay with XIP peptide (Xip251-270), 0.823.
`C=C(C)[C@@H]1CC=C(C(O)C2C=CC3C(=O)N(Cc4ccccc4)C(=O)C3N2n2cnnc2)CC1` (some centres undefined): the z-score in [1] is -0.429; in assay [2] it was 0.349 (inactive); in assay [3], -0.893 (inactive); in assay [5], 0.878 (inactive); in assay [6], -0.616 (inactive); in assay [7] it was 0.518 (inactive). Further, the z-score is -0.66 (inactive) in [8]; -0.334 in [9]; -1.03 in assay [12]; -1.35 (inactive) in assay [13]; -0.0789 (inactive) in assay [14]; 0.265 (inactive) in assay [15]. Moreover, the composite z-score is -0.295 (inactive) in [4], 1.74 in assay [10], -0.137 (inactive) in assay [11] and 0.3 in the assay on XIP peptide (Xip251-270).
On to `CC[C@@H]1C=C(C(=O)O)[C@H](c2ccc(C(C)C)cc2)N1S(=O)(=O)c1ccc(C)cc1`, for which the z-score was -0.892 in assay [1]; -1.01 (inactive) in assay [2]; -0.725 (inactive) in assay [3]; 0.16 (inactive) in assay [5]; -1.27 (inactive) in assay [6]; -0.862 (inactive) in assay [7]. Further, the z-score in [8] is 0.133 (inactive); in assay [9], -2.23; in assay [12], -0.646; in assay [13] it was -5.17 (inactive); in [14], 0.122 (inactive); in [15] it was -0.118 (inactive). Moreover, the composite z-score in [4] is -0.976 (inactive); in assay [10], 0.198; in assay [11] it was 0.719 (inactive); with XIP peptide (Xip251-270), 0.924.
